Assay outcomes (PubChem BioAssay)
Rows were chosen to be rich in hits. Some 3.3% of all compounds tested hit in one or more screens of this group.
NCF1 inh: blocks human p47phox regulatory protein of NADPH oxidases | P14598 | p47phox/p22phox peptide binding, fluorescence polarization, 2 h | inhibition, % at 24.7 µM | actives 0.53% (n = 220,000) | AID 1274;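 further: 0% = p47phox with labelled peptide and 100% = labelled peptide alone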
eIF4E-4G inh: eIF4E/eIF4G interaction inhibition in translation initiation; AID 782; TR-FRET eIF4E-eIF4GI(517-606) binding, 2 h; P63073+Q04637; actives 0.37% (n = 220,000); inhibition, % at 21.7 µM;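 further: 0% = full FRET control wells and 100% = background wells lacking eIF4GI fragment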
Target sequence (P63073 whole entry, looked up, the tested form may be a part): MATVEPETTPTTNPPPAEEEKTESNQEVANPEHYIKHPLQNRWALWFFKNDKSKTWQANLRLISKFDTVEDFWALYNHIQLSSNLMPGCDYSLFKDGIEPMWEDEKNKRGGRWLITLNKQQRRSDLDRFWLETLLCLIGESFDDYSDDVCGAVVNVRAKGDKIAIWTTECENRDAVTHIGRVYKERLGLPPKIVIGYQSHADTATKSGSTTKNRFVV
Target sequence (Q04637 whole entry, looked up, the tested form may be a part): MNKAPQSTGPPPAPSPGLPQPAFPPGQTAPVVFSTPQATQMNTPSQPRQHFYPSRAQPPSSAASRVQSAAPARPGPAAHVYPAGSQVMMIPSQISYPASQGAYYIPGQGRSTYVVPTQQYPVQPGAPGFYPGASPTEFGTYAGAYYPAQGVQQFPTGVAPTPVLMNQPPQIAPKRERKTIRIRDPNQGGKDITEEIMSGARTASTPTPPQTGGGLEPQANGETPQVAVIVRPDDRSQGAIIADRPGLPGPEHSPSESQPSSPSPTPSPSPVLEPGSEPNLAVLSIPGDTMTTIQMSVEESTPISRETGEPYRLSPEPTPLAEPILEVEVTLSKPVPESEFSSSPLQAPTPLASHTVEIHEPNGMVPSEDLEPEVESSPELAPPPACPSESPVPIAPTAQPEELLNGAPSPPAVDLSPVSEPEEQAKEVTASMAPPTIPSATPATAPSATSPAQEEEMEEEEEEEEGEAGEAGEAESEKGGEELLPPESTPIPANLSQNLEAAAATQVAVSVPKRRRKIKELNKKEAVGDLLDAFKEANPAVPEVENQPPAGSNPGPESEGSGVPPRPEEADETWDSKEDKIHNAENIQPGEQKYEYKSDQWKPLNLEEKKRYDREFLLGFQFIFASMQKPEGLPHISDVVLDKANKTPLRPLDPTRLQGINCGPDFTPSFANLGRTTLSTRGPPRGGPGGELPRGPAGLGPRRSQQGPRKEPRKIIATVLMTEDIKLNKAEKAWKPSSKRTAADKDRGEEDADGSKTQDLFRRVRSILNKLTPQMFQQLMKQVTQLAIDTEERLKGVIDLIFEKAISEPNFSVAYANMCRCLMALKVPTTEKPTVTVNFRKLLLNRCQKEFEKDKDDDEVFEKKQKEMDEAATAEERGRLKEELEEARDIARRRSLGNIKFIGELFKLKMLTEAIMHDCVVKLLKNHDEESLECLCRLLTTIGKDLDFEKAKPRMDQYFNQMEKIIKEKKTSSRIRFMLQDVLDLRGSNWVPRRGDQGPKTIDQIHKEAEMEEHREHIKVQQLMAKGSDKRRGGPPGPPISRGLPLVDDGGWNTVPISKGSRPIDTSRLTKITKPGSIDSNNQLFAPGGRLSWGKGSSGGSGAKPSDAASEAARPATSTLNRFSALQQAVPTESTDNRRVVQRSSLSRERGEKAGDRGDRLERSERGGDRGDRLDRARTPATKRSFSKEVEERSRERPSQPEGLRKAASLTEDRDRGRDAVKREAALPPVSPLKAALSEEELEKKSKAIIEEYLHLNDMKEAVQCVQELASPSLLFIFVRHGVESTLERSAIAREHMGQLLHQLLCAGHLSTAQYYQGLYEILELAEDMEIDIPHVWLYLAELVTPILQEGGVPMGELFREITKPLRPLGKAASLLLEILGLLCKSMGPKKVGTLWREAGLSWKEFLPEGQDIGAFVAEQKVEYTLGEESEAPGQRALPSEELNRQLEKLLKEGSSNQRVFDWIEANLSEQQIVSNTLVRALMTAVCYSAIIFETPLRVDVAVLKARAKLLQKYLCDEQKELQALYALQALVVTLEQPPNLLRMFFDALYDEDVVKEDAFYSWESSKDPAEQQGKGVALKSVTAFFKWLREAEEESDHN
Mcl1 Bid PPI: Mcl-1/Bid interaction inhibition; inhibition, % at 21.7 µM; actives 0.97% (n = 220,000); Q07820; TR-FRET Mcl-1/Bid-Dy647 peptide binding, 1536-well;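 active means compounds that cut the binding signal by more than half at the single screening dose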;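 further: His-tagged Mcl-1 with europium anti-His antibody binding Bid BH3 peptide; 0% = Mcl-1 plus peptide wells and 100% = peptide-only wells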
Mcl1 Noxa PPI: disrupts binding of human Mcl-1 to Noxa peptide | TR-FRET Mcl-1/Noxa peptide binding, 2 h | inhibition, % at 21.7 µM | actives 1.5% (n = 220,000) | AID 1022;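 active means compounds that cut the protein-peptide binding signal by more than 50% relative to plate controls in a single-dose test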;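 further: His-tagged Mcl-1 with rhodamine Noxa BH3 peptide and terbium anti-His antibody; 0% = Mcl-1 plus Noxa peptide wells and 100% = peptide-only wells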
14-3-3 Bad PPI: disrupts binding of bovine 14-3-3 zeta to phospho-Bad peptide | P63103 | TR-FRET 14-3-3zeta/Dy647-pBad peptide displacement, 1 h | inhibition, % at 21.7 µM | actives 0.71% (n = 220,000) | AID 781;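 active means inhibition above about 70%, limit read from the data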;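 further: 0% = full 14-3-3 plus peptide FRET controls and 100% = background without 14-3-3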
Bim-Mcl-1: disrupts Bim peptide binding to human Mcl-1. Bead-based flow cytometry, Bim peptide-Mcl-1 binding. inhibition, % at 10 µM. actives 0.1% (n = 190,000). AID 1009; in the data active means inhibition above about 40%;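 further: 0% = no compound tracer wells and 100% = peptide blocker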
The depositor's hits bear a star; · = no result given; [ ] = dose if it differs, or a comment.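 How the source made its calls, unless noted: active means inhibition above about 30% (limit read from the data); inactive means the rest.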

SMILES	NCF1 inh	eIF4E-4G inh	Mcl1 Bid PPI	Mcl1 Noxa PPI	14-3-3 Bad PPI	Bim-Mcl-1
COc1cc(NC(=O)c2cccnc2)ccc1-c1cc2ccccc2oc1=O	8	-1	20	51*	35	-1
N/C(Cc1ccc(Cl)cc1)=N\OC(=O)c1ccccc1	-7	1	-2	-6	14	-2
COc1cc2c(cc1OC)C(c1ccc(-c3cc(Cl)ccc3Cl)o1)=NCC2	51*	4	18	12	39	0
COc1cc(CO)cc(Br)c1OCC(=O)Nc1cccc2ccccc12	-16	0	-29	2	-13	-3
Oc1c(C(c2cccs2)N2CCN(c3ccccc3)CC2)ccc2cccnc12 (centres undefined)	-36	36*[fluorescence artefact?]	65*	85*	50	-6
CCN1CCC2(CC1)Oc1c(OC)cccc1C1CC(c3cccnc3)=NN12 (centres undefined)	-15	1	-27	15	-6	·
Cc1cc(NC(=O)CSc2nc3ccccc3c(=O)n2Cc2ccc(F)cc2)no1	23	12	57*	-180	74*	-1
Cc1ccc(-c2nn3c(C)nnc3s2)cc1NC(=O)c1ccc(-c2ccc(Cl)cc2Cl)o1	-91	17	18	-37	86*[fluorescence artefact?]	-34
COC(=O)c1ccc(Nc2c([N+](=O)[O-])c(=O)oc3ccccc23)cc1	-10	1	2	5	7	·
Cc1cccc(CN2CCc3c(OCC(=O)NCc4ccco4)cccc3C2=O)c1	-4	-2	95*	3	6	-7
O=C1NC(=Nc2ccc(O)cc2)S/C1=C\C=C\c1ccco1	-14	6	-20	60*	7	·
Nc1c(C(=O)NC2CC2)sc2nc3c(c(-c4ccco4)c12)CC/C3=C/c1ccco1	8	27	84*	97*	-8	35
Cc1ccc(-n2c3nc(=O)n(C)c(=O)c-3cc3ccccc32)cc1	-3	8	44	-4	45	·
CC(=O)Nc1ccc(S(=O)(=O)NNC(=O)COc2cccc(C)c2)cc1	-8	33*[fluorescence artefact?]	-18	24	-10	-1
C/C(N)=C(/C#N)C(=O)COC(=O)c1ccc(NC(N)=O)cc1	-14	-19	-23	-9	4	·
Cc1c(C(=O)NN2CCCCC2)nn(-c2ccc(Cl)cc2Cl)c1-c1ccc(I)cc1	-7	6	-3	-30	-1	0
CC1OC(Oc2c(-c3cc(O)c(O)c(O)c3)oc3cc(O)cc(O)c3c2=O)C(O)C(O)C1O (centres undefined)	-13	-2	-37	44	-10	·
Fc1cccc2sc(Nc3nc4cc5c(cc4s3)OCO5)nc12	-36	6	-11	-15	-14	-3
O=C(O)c1cc(CN2CCOCC2)oc1-c1ccccc1	3	1	-16	0	76*	-1
C=CCNc1nc(N2CCCC2)nc2ccccc12	5	-3	5	33	9	-1
CC(=O)c1sc(N/N=C2\CC3CC2C(C)C3(C)C)nc1C (centres undefined)	·	6	2	7	-11	0
Cc1ccc(-n2c(C)cc(/C=N/Nc3ccc([N+](=O)[O-])cn3)c2C)cc1	-10	35*[fluorescence artefact?]	-32	10	62	-1
Nc1c(O)ccc2c1C(=O)c1ccccc1C2=O	80*	-6	-23	78*	-52	0
O=C(c1ccc2c(Cl)c3c(nc2c1)CCCC3)N1CCN(c2ccc(F)cc2)CC1	11	-4	6	4	9	-4
O=C(O)c1ccc(N/N=C/c2ccc(-c3ccc(Cl)cc3Cl)o2)cc1	-21	9	48	108*	6	·
SMILES	NCF1 inh	eIF4E-4G inh	Mcl1 Bid PPI	Mcl1 Noxa PPI	14-3-3 Bad PPI	Bim-Mcl-1
O=C(CSc1ccc(-c2ccco2)nn1)c1ccccc1	-4	-2	-15	59*	-9	-7
CCOC(=O)c1cnc2c(C(=O)OC)cccc2c1NCc1cccnc1	-6	1	-10	5	-2	-3
O=C1Cc2ccccc2C(c2ccccc2)N1 (centres undefined)	0	-1	-13	-12	79*	0
CCOC(=O)c1c(CN2CCN(Cc3ccccc3)CC2)n(C)c2cc(Br)c(OC)cc12	-16	3	-38	4	-7	-2
CN(C)/C=N/C(=S)Nc1ccc(Cl)cc1	-13	-1	-48	8	4	0
O=C(CSc1ccsc1[N+](=O)[O-])N1CCN(c2ccccc2)CC1	0	19	5	65*	-1	-5
COc1cc(C(=O)c2nccc3cc(OC)c(OC)cc23)c([N+](=O)[O-])cc1OC	1	0	5	19	3	-1
CC(C)COc1cccc(C(=O)NC(=S)NCc2cccnc2)c1	4	3	-15	11	-10	3
Cn1c(N)c(C(=O)COC(=O)c2cc(-c3ccco3)nc3ccccc23)c(=O)n(C)c1=O	-26	4	26	87*	8	7
CCN1CCN(Cc2ccc(NC(=O)c3cc(NC(=O)C4=NN(c5ccccc5)C(=O)C4)cc(OC)c3)cc2C(F)(F)F)CC1	-7	-3	-39	69*	60	·
CC(=O)NC(c1cccs1)c1cc([N+](=O)[O-])c2cccnc2c1O (centres undefined)	-8	3	25	55*	8	0
CCc1cc2c(N=Nc3c(O)[nH]c4ccccc34)ncnc2s1	-35	-8	10	15	4	0
C#CCOCCOCCOCCNc1nc(N2CCN(C(=O)Cn3cc(CCCN=C(N)N)nn3)CC2)nc(N2CCN(C(=O)[C@H]([C@@H](C)CC)n3cc(CCC(=O)O)nn3)CC2)n1	-9	4	6	0	12	-3
O=C(NC(=O)N1CCN(c2ccc([N+](=O)[O-])cn2)CC1)c1c(Cl)cccc1Cl	-6	-3	1	9	0	·
CCn1cc(C(=O)OCC(=O)c2cc(C)n(-c3ccc(OC(F)F)cc3)c2C)c(=O)c2ccc(C)nc21	-31	45*[fluorescence artefact?]	-65	5	-6	-21
O=C(CSc1cccs1)Nc1ccc(Cl)cc1	1	-2	-8	12	3	·
Cc1oc(S(=O)(=O)N2CCOCC2)cc1C(=O)Nc1ccc(Cl)cc1	1	-8	2	3	2	·
C/C(=N\NC(=O)c1ccccc1O)C1C(=O)c2ccccc2C1=O	-30	1	-92	66*	10	-1
COc1ccc(NC(=O)COC(=O)c2ccc(Cl)c(S(N)(=O)=O)c2)c([N+](=O)[O-])c1	0	3	-13	53*	-5	·
